This assay has as its system VDR:RXRa (NR concentration 270 nM, RXRa partner concentration 90 nM). Briefly: PBM binding z-score (relative to random genomic background probes); higher = stronger binding; sequences stand for … in GC…GCGATTGACAGCGTAGAATGAAGG
As for the experimental part: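 Protein-binding microarray (Agilent 4x180K custom design, double-stranded 60-nt probes: 5' GC cap, 34-nt variable region, 24-nt constant primer region; full probe sequence given). Purified or IVT nuclear receptor:RXRα heterodimers (3:1 NR:RXRα, mostly 270:90 nM) or homodimers were incubated for 1 h in PBS with 2% milk and no ligand, then detected with Alexa488 antibodies. Fluorescence from o1-orientation probes (~5 replicates averaged) was converted to z-scores against 500 random hg19 background probes. Variable regions are seed direct-repeat (DR0–DR5) sites, all their single-nucleotide variants and half-site ablations.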
For the sequence CGAACTAGGTCAAGGCCAGTGAATCTCCGCACGC, the PBM binding z-score worked out at 1.31.
Under CGTCAAAGGTCAAGGTCAGTGAAAGAGACTCGAA stands 5.77; under AATACGGGGTCACTAGGCCAGAGTAGGTACGAAT, 6.16.
On to CGAACGAGGTCACCAGGACAGTGAAGAGGTTGGA, for which the PBM binding z-score came out at 5.65.
Take TGTATGAGGTTAAAGATCAGGGAACGTGGCGTCG: the PBM binding z-score is 2.15.
Consider ATTTGTAGGTTACATCCGGGTCATTCAGGCTATG, for which the PBM binding z-score turned out to be 4.68.
Under CCTACTCGGCCAAAAAGGTCATTGATGCCGATAA stands 4.9; under CCTTAAGGGTCACGAGGTTATAGCACGACGAGCG, 6.02; under GATACAGGGTCGGCTAGAGGCCAGAGTATGGAAA, 0.547.
The sequence GCTAGTTGGTCAGTAAAATGTCACACACCGGTCG registered a PBM binding z-score of -0.0389.
Under ATATGTAGGTTAGCTGGGGTCCTTCAGACTAGGC stands 0.978; under CCTCGGAGGACAGAAGGTCAAAGCTGTCCGCTTT, 2.84; under CGAACTAGGTCATCCAGGACCGTGAATACATTGA, 2.39.
AACGAAAGGTCGAAGGTGAGTATACCCACCCGAA: the PBM binding z-score amounted to 2.9.
To CGTCCAAGGTCAGCGGGTCAGTGAAAGCGACGTG belongs 4.57.
TAGCCTAGGTCGTTCAGGGGCCAGTATAGAAAGC displayed a PBM binding z-score of 0.798.
To CAGCATAGGTCAGGGCCAGTATAGGAGGAACGTT belongs 1.4; to CGTCCGAGGTCAAGGTCAGTGAAAGAGACTCGAA, 5.48.
To CGTCCAAGGTCAATGCTAGATCAGTGAAAGCATT belongs 3.51; to AGAATGAGGTCATACGTAGATCAGGGAAGAAAGT, 5.41.
To TAGCCTAGGTCATGCGGGACAGTATAGTGTCGGC belongs 3.48.
For CGTACAAGGTCAAAGGTCAGTGAAGAGATGACGG, the PBM binding z-score came out at 6.84.
CCTTACGGGTCACTGACAGGTTATAGCGTTTGGA showed a PBM binding z-score of 3.63.
Under AATACAGGGTCATCGTACGCCAGAGTACGCACAG stands 5.2; under TCTGCTAGGTCAACGATGGTCAGTTAATCTGCTA, 1.62.
To ATATGTAGGTTAGGGTCAGTCAGAAAGTAGGGAA belongs 2.49; to GATACGGGGTCAAGGCCAGAGTACGCGTATTGAT, 6.27; to TAGCCTAGGTCATACAGGGGCCAGTATAGAAAGC, 2.6.
Under CCTTACGGGTTACTCCAGGTTATAGCATCGGAGT stands 1.39; under TCTGCTAGGTCATCGATGGTCAGCTAATCTGCTA, 2.16; under CGAACTAGGTCAAGGACAGTAAATCTCCGCACGC, 1.33.
In turn, TCTGCTAGGTCAACGTTGGTCAGCTAATCTGCTA showed a PBM binding z-score of 1.46.
Under TAGCCTAGGTCATTCAGGGGCCAGCATAGAAAGC stands 2.97.
Under TTACCAAGGTCAAAGGTCGTTGATGCACGCCTTG stands 6.42; under CCTGCTAGGTCAAAGGTCAGCTAAAGCAGCTCGC, 5.81; under ATCGAAAGGTCTAAGGTGAGTATACCCACCCGAA, 0.393.
Under GCTGCTAGGTCAACTGATGGTCACCTAAAGCTCG stands 2.05; under CCTCGGAGGTCAACAGGAGGTCAGAGCTGCCAGA, 6.19.
In turn, CAAACTAGTTCAAGAGGTCAAAGTCCGCTTCCCG showed a PBM binding z-score of 5.54.
Under AGAATGGGGTTATACGTAGATCAGGGAAGAAAGT stands 3.03.

(Values after the supplement of paper PMC6555819.)
